Laboratory results: PubChem BioAssay AID743261 (The Scripps Research Institute Molecular Screening Center, 2014)
The whole screen tested about 3,300 compounds, of which about 35 (1%) were called active. Not all results are given here. Values without a mark were called inactive. Rule as the data show it: active = inhibition above about 11%; inactive = the rest.

target: 1-phosphatidylinositol 4,5-bisphosphate phosphodiesterase beta-3 (Homo sapiens) (UniProt Q01970); experiment: PLC-beta3 inhibitor confirmation, biochemical, fluorescence, purified enzyme (AID 743261); conditions: purified PLC-beta3, fluorogenic substrate fluorescence; at 12.3 µM; active compounds read high
Sequence (Q01970 whole entry, looked up): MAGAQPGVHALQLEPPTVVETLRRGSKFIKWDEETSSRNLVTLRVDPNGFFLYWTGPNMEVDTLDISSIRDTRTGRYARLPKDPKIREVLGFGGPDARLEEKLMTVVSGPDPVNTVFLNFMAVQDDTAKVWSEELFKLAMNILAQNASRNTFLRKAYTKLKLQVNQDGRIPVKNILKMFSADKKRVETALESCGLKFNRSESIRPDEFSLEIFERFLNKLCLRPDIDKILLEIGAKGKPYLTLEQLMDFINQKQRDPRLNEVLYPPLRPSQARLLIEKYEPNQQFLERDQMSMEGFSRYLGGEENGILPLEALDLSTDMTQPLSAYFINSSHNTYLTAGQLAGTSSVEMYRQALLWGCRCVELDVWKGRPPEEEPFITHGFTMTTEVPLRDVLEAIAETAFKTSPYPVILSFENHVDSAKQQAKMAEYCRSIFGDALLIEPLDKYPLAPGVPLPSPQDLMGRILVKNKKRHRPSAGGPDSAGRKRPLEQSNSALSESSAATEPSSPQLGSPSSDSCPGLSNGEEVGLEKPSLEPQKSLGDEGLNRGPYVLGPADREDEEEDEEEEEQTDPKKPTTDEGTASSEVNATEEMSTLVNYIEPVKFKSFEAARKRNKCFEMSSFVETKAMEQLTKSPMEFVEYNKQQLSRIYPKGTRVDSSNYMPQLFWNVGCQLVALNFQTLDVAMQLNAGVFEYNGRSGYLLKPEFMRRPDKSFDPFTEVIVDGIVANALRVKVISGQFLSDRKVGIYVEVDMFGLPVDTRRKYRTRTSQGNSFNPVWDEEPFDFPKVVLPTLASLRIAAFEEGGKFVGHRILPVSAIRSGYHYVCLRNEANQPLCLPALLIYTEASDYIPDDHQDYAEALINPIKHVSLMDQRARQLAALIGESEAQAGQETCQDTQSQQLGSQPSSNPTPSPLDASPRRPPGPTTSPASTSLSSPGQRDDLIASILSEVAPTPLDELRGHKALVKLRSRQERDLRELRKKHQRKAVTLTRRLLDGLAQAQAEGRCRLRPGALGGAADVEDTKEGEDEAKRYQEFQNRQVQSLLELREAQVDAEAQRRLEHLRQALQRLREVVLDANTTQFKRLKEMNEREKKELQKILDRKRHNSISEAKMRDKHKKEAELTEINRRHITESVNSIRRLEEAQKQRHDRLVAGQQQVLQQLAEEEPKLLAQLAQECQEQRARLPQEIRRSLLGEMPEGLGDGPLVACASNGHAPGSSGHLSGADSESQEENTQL

SMILES	inhibition
COc1ccccc1C(=O)N1C(CC(=O)Nc2ccccc2C)C(=O)NC2CCCCC21 (stereo not drawn)	-8.41%
C=CC1=C(C(=O)O)N2C(=O)[C@@H](NC(=O)/C(=N\OCC(=O)O)c3csc(N)n3)[C@H]2SC1	20.5% (active)
C[C@]12c3[nH]c4ccc(Cl)cc4c3CCN1C(=O)[C@@H](CC(=O)NCCCn1ccnc1)C[C@@H]2C(=O)N1CCOCC1	-2.45%
CN(CC(=O)NC1CCCCC1)S(=O)(=O)c1ccc(Br)s1	3.57%
CCCCn1c(SCC(=O)N2CCCC2=O)nc2cc(S(N)(=O)=O)ccc21	0.23%
COc1ccc(/C=C2\N=C3CCCN3C2=O)cc1	-5.85%
O=[N+]([O-])c1cc(C(F)(F)F)ccc1NN=C1CCCC1	2.81%
CCc1c(Nc2ccccc2C)nc(N)[nH]c1=O	1.95%
Cc1nc2ccccc2nc1CC(O)(c1ccccc1)c1ccccc1	1.99%
COc1ccc(C(N)c2csc(NC(=O)Nc3cccc(C(F)(F)F)c3)n2)cc1 (stereo not drawn)	3.1%
CCN(CC)Cc1csc2ccc(Br)cc12	0.36%
CCOc1ccc(CCNC(=O)COC(=O)CCS(=O)(=O)c2ccc(C)cc2)cc1OCC	-2.58%
CC(C)(C)c1ccc(C(=O)Nc2cc(Cl)c(Br)cc2C(=O)O)cc1	-8.39%
Cc1cccc(C(=O)NCCCN2CCCC2=O)c1	2.72%
CCOc1ccc(NC(=O)[C@H](C)NC(=O)C2CC(=O)N(c3ccc(OC)cc3)C2)cc1 (stereo partly drawn)	-3.05%
CCOc1ccccc1NC(=O)CCN1CCN(S(=O)(=O)c2ccc(OC)cc2)CC1	-0.62%
O=C(NC12CC3CC(CC(C3)C1)C2)N1CCCC(CO)C1 (stereo not drawn)	-3.42%
Cc1cc2nc(SCCN3CCOCC3)[nH]c2cc1C	0.27%
CC1(C(=O)NCc2ccccc2)CSCC(=O)N1CCCN1CCOCC1 (stereo not drawn)	-2.02%
O=C(O)c1ccc(Cn2c(=S)[nH]c3cc(Cl)ccc3c2=O)cc1	-7.23%
O=C1NC2(CCCCC2)N=C1c1ccccc1	-4.41%
Cc1ccc(S(=O)(=O)N2CCCCC2)cc1NC(=O)CCNC(=O)c1ccccc1	-5.41%
Cc1ccc(S(=O)(=O)Cn2nnnc2CN2CCN(Cc3ccc4c(c3)OCO4)CC2)cc1	2.26%
Cc1c(C(=O)c2cccc([N+](=O)[O-])c2)c2ccccn2c1CCC#N	6.14%
Nc1nc(NCC(=O)O)nc(N2CCCCCC2)c1[N+](=O)[O-]	5.2%
NC1=NN(c2cccc(C(=O)O)c2)C(=O)C1	0.11%
O=S(=O)(c1ccc(F)cc1)N1CCN(C(=S)NC2CCCC2)CC1	-3.43%

SMILES	inhibition
COC(=O)N(C)C[C@@H]1OCc2cnnn2CCCC(=O)N([C@@H](C)CO)C[C@@H]1C	-4.12%
CCOc1ccccc1NC(=O)c1cccnc1	-4.38%
Cc1nc(Nc2ccccc2C)c2cnn(C)c2n1	-0.91%
Cc1ccc(-c2cn(S(=O)(=O)c3cccc([N+](=O)[O-])c3)nc2N)cc1	-2.7%
CC(=O)c1c(C)[nH]c(C(=O)OCC(=O)Nc2cc(S(=O)(=O)N3CCCCC3)ccc2C)c1C	2.76%
CN(CC(=O)Nc1ccccc1Cl)C(=O)COc1cccc2c1OC(C)(C)C2	0.64%
COc1cc(NC(=O)COC(=O)c2ccc([N+](=O)[O-])s2)cc(OC)c1OC	2.2%
O=C(CCNS(=O)(=O)c1ccc(Br)cc1)NCC1CCCO1 (stereo not drawn)	1.04%
Cc1nc(-c2ccc(F)cc2)c(CC(=O)N2CCN(S(=O)(=O)c3ccc(F)cc3)CC2)s1	-1.44%
COc1ccc(/C(C)=N/N2CCOCC2)c(O)c1	-14.9%
CNC(=O)c1ccc(NC(=O)c2cccc(C(F)(F)F)c2)cc1	-1.78%
COC(=O)NC1(C(F)(F)F)NC(=O)N(C2CCCCC2)C1=O (stereo not drawn)	2.36%
Cc1cccc([C@@H]2[C@@H]3C(=O)N(Cc4ccccc4)C(=O)[C@@H]3[C@]3(Cc4ccc(Cl)cc4)C(=O)N(c4cccc(Cl)c4)C(=O)N23)c1	5.38%
Cc1cc(NC(=O)COn2nnc3ccccc32)no1	-9.92%
C=CCSC(CC)(CC)C(N)=O	3.18%
CN(C(=O)c1cccc(NC(=O)Cc2cccc([N+](=O)[O-])c2)c1)C1CCCCC1	2.33%
CCOC(=O)N1CCC(c2cc(=O)n(-c3ccccc3)[nH]2)CC1	2.09%
CN(C(=O)c1ccc(NC(=O)Cc2cccc(NC(=O)C3CCN(C(=O)c4ccccc4)CC3)c2)cc1)C1CC1	-1%
O=C(Nc1cccc([N+](=O)[O-])c1)Nn1cnnc1	0.35%
C=CCOc1ccccc1/C=N/NC(=O)Cc1ccccc1	-2.73%
Cc1ccc(Cn2ccc(NC(=O)C3C4CCC(C4)C3C(=O)O)n2)cc1 (stereo not drawn)	-9.86%
CC1CCN(S(=O)(=O)c2ccc(S(=O)(=O)NCc3ccco3)cc2)CC1	-1.58%
CC(=O)C1=C(O)C(=O)N(c2cccnc2)C1c1ccc([N+](=O)[O-])cc1 (stereo not drawn)	-1.47%
O=C1N[C@@H](c2ccccc2)COC(=O)[C@H](Cc2ccc(F)cc2)C/C=C\C[C@@H]1CC(=O)N(CCO)Cc1ccccc1	0.87%
Cc1cc(NC(=O)CN2C(=O)NC(CC(C)C)C2=O)no1 (stereo not drawn)	0.1%
CNC(=O)n1ccc(C(=O)N2CCCCC2)n1	-1.25%
